Assay [1] is described as follows: Cell Viability - HepG2 (AID 433; calls by dose curve;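 further: potency means the concentration at half of the fitted maximal effect; potency for ATP loss meaning cytotoxicity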). To be noted: qHTS. Summed up: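 Cytotoxicity read as ATP loss (CellTiter-Glo luminescence) after 40 hr compound exposure of HepG2, 1500 cells/well, 37 °C. AC50 by Hill equation; 0% set by DMSO, 100% inhibition by 100 uM tamoxifen.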
(qHTS replaces the single test concentration by a dilution series.)

A short description of assay [2]: Cell Viability - HUV-EC-C (AID 542). Further: nearly all actives have a fitted effect of over 35% in size. Further: potency means the concentration at half of the fitted maximal effect. As to conditions: HUV-EC-C endothelial cell viability, qHTS; series mostly up to 92.2 µM. Summed up: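 HUV-EC-C normal human vascular endothelial cells, 1000 cells/well, pre-incubated 5 hr at 37 °C, then exposed to compounds for 40 hr at 37 °C in complete medium. Viability measured as intracellular ATP by CellTiter-Glo luminescence; AC50 from Hill fits.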

Assay [3] is described as follows: Cell Viability - H-4-II-E (AID 543). Further: nearly all actives have a fitted effect of over 35% in size. Further: potency means the concentration at half of the fitted maximal effect. As to conditions: H-4-II-E rat hepatoma viability; series mostly up to 92.2 µM. Summed up: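 Rat hepatoma H-4-II-E cells (1500/well) were plated, incubated 5 hr at 37 °C, then exposed to compounds for 40 hr at 37 °C. Cellular ATP was read by CellTiter-Glo luminescence; AC50 came from Hill-equation fits of concentration-response data.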

Assay [4] is described as follows: Cell Viability - SH-SY5Y (AID 544). Further: nearly all actives have a fitted effect of over 55% in size. Further: potency means the concentration at half of the fitted maximal effect. To be noted: SH-SY5Y neuroblastoma cell viability; viability change, negative = cytotoxic: at 92.2 µM (top of the series). Summed up: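 Human neuroblastoma SH-SY5Y cells (1500/well) in complete medium were exposed to compounds for 40 hr at 37 °C; intracellular ATP was then quantified by CellTiter-Glo luminescence after 20 min at room temperature. AC50 came from Hill-equation concentration-response fits.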

The nature of assay [5]: Cellular Toxicity (caspase-3) MRC-5 (AID 659). To be noted: MRC-5 cells, luminescence, normalized: DMSO 0%, 10 µM staurosporine 100%; series mostly up to 91.7 µM. Put shortly: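 Concentration-dependent caspase 3/7 activation is measured in human normal lung fibroblasts (MRC-5) following 16-hour treatment. AC50 values come from standard Hill-equation modeling of luminescence normalized to DMSO and 10 uM staurosporine.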

Assay [6] in a line: Cellular Toxicity (caspase-3) SK-N-SH (AID 661). To be noted: SK-N-SH caspase-3 activation, qHTS; caspase-3 activation: at 91.7 µM (top of the series), DMSO as zero, staurosporine as full. Summed up:
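SK-N-SH human neuroblastoma cells (1500/well) were treated with compounds for 16 hr at 37 °C in complete medium; caspase 3/7 activity was read by Caspase-Glo luminescence. AC50 came from Hill fits of data normalized to DMSO and 10 uM staurosporine.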

Assay [7] can be described thus: Cellular Toxicity (caspase-3) Hek293 (AID 664).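 Further: cells exposed to compound for 16 h at 37 °C before readout.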 As to conditions: HEK293 caspase-3 activation, DMSO = 0%, 100 µM tamoxifen = 100%; at 92.2 µM (top of the series). Put shortly: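 HEK293 cells were exposed to compounds in complete medium for 16 hr at 37 °C, then caspase-3/7 activity was read by Caspase-Glo 3/7 luminescence after 20 min at room temperature. Data normalized to DMSO and 100 uM tamoxifen; AC50 from Hill fits.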

Assay [8] in a line: Cellular Toxicity (caspase-3) NIH 3T3 (AID 666).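 Further: caspase signal read after 16 h compound exposure; 0% = DMSO basal and 100% = 100 µM tamoxifen stimulation.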 To be noted: NIH 3T3 caspase-3 activation, apoptosis/toxicity; series mostly up to 92.2 µM. Summed up:
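Mouse NIH 3T3 fibroblasts (1000 cells/well) were treated with compound for 16 hr at 37°C in complete medium; caspase-3/7 activity was read by Caspase-Glo luminescence. Normalized to DMSO and 100 uM tamoxifen; AC50 from Hill fits.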

The nature of assay [9]: MultiTox-Fluor Cytotoxicity Assay - LYMP1-001 - Live Cells (AID 947). Further: potency means the concentration at half of the fitted maximal effect. To be noted: LYMP1-001 lymphoblastoid cells, live-cell protease fluorescence viability; series mostly up to 92.2 µM.
Assay [10] is described as follows: Cell Viability - LYMP1-002 - Assay at 16 hr (AID 948). Further: potency means the concentration at half of the fitted maximal effect. As to conditions: LYMP1-002 lymphoblastoid cell viability; series mostly up to 92.2 µM. Put shortly:
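ATP luminescence (CellTiter-Glo) was measured after 16 hr compound exposure at 37 C of 2500 lymphoblastoid LYMP1-002 cells per well. Concentration-response curves were fitted with the Hill equation to give AC50.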

Assay [11] is described as follows: MultiTox-Fluor Cytotoxicity Assay - LYMP1-002 - Live Cells (AID 955). Further: potency means the concentration at half of the fitted maximal effect. On viability change, negative = cytotoxic: on the % scale 0 is the no-effect control and ±100 the full control effect. To be noted: LYMP1-002 lymphoblastoid live-cell protease fluorescence viability; series mostly up to 46.1 µM. Summed up: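 Human lymphoblastoid LYMP1-002 cells, 2500/well in complete medium, rested 5 hr at 37 C, then exposed to compounds for 16 hr at 37 C. Live-cell protease cleavage of GF-AFC read by fluorescence (Ex/Em 405/510) after 60 min at room temperature; AC50 from Hill fits.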

Assay [12] can be described thus: MultiTox-Fluor Cytotoxicity Assay - LYMP1-003 - Live Cells (AID 962). Further: potency means the concentration at half of the fitted maximal effect. To be noted: LYMP1-003 lymphoblastoid cells, MultiTox-Fluor live-cell protease fluorescence; series mostly up to 92.2 µM. Put shortly: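 LYMP1-003 human lymphoblastoid cells (2500/well) in complete medium were preincubated 5 hr at 37 C, then exposed to compounds for 16 hr at 37 C. Live-cell protease cleavage of GF-AFC read by fluorescence (Ex/Em 405/510); AC50 from Hill fits.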

A short description of assay [13]: Cell Viability - LYMP1-003 - Assay at 24 hr (AID 963). Further: potency means the concentration at half of the fitted maximal effect.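 On viability change, negative = cytotoxic: plate controls were DMSO only for no effect and tetraoctylammonium bromide positive control for full effect.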 To be noted: LYMP1-003 lymphoblastoid cell viability; series mostly up to 92.2 µM. Summed up:
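Human lymphoblastoid LYMP1-003 cells (2500/well) were rested 5 hr at 37 C, then exposed to compounds in complete medium for 24 hr at 37 C. Cellular ATP was quantified by CellTiter-Glo luminescence, and AC50 values came from Hill fits of concentration-response data.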

Assay [14] in a line: Cell Viability - LYMP2-021 (AID 974).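 Further: compound exposure lasts 24 hours at 37 °C; nearly all actives have a fitted effect of over 55% in size.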 Further: potency means the concentration at half of the fitted maximal effect. As to conditions: LYMP2-021 lymphoblastoid cells viability; series mostly up to 92.2 µM. Summed up:
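Human lymphoblastoid cells (2500/well) were preincubated 5 hr at 37 C, then exposed to compounds for 24 hr at 37 C in complete medium. Intracellular ATP was read by CellTiter-Glo luminescence; AC50 came from Hill-equation fits of concentration-response data.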

The nature of assay [15]: Cell Viability - LYMP2-023 (AID 975). Further: nearly all actives have a fitted effect of over 55% in size. Further: potency means the concentration at half of the fitted maximal effect. As to conditions: LYMP2-023 lymphoblastoid cell viability; series mostly up to 92.2 µM. Put shortly: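 Human lymphoblastoid cells (2500/well) were preincubated 5 hr at 37 C, then exposed to compounds for 24 hr at 37 C in complete medium. Cellular ATP was read by CellTiter-Glo luminescence, and AC50 came from Hill-equation fits.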
A short description of assay [16]: Cell Viability - LYMP2-007 (AID 979).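 Further: cells exposed to compound for 24 h before reading; nearly all actives have a fitted effect of over 60% in size.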 Further: potency means the concentration at half of the fitted maximal effect. To be noted: LYMP2-007 lymphoblastoid cell viability; series mostly up to 92.2 µM. Summed up:
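Human lymphoblastoid cells (2500/well) were plated in complete medium, incubated 5 hr at 37 C, then exposed to compounds for 24 hr at 37 C. Intracellular ATP was read by CellTiter-Glo luminescence after 30 min at room temperature; AC50 from Hill fits.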

Assay [17] is described as follows: Cell Viability - LYMP1-002 - Assay at 24 hr (AID 993). Further: potency means the concentration at half of the fitted maximal effect. As to conditions: LYMP1-002 lymphoblastoid cells viability; series mostly up to 92.2 µM. Put shortly:
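Human lymphoblastoid LYMP1-002 cells, 2500/well in complete medium, were treated with compounds for 24 h at 37 C; intracellular ATP was read by CellTiter-Glo luminescence. AC50 values came from Hill-equation fits of qHTS concentration-response data.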

For assay [18], the target named is Vitamin D3 receptor (Homo sapiens) (UniProt P11473). Briefly: qHTS assay for small molecule antagonists of vitamin D receptor signaling (AID 588541; calls by dose curve; further: potency means the concentration at half of the fitted maximal effect). To be noted: HEK293T VDR-UAS-bla, beta-lactamase ratio, antagonist mode; series mostly up to 76.7 µM. Put shortly: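 Antagonist-mode beta-lactamase reporter assay: HEK293T VDR-UAS-bla cells were exposed to titrated compound alongside 1-alpha,25-dihydroxyvitamin D3 at 3 nM final for 16 h. Values were normalized to the 50 nM agonist control and DMSO basal, with IC50 and efficacy from Hill equation fits.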
Chain of Vitamin D3 receptor (Homo sapiens) (P11473 whole entry, looked up): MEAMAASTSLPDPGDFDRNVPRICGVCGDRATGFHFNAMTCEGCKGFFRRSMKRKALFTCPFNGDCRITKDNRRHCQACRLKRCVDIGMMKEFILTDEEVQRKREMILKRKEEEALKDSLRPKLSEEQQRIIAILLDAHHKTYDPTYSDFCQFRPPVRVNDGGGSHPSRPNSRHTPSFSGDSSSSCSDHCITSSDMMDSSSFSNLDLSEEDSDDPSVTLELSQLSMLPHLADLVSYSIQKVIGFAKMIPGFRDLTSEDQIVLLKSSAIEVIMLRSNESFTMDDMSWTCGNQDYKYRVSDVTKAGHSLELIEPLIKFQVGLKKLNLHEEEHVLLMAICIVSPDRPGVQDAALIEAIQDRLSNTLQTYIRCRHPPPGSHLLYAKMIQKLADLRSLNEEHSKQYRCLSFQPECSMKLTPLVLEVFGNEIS

Assay [19] can be described thus: qHTS assay for cell viability of HEK293 cells (AID 743288). Further: nearly all actives have a fitted effect of over 50% in size. Further: potency means the concentration at half of the fitted maximal effect. On max response: on the % scale 0 is the no-effect control and ±100 the full control effect. As to conditions: ATP luminescence (CellTiter-Glo), 18 h; max response: stronger effect = lower value. Summed up:
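Total intracellular ATP, measured with a luciferase-coupled reagent, indicates the number of viable HEK293 cells. Exposure to test chemicals lasts 18 h at 37 C in 1,536-well format at 2,000 cells/well.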

A short description of assay [20]: qHTS assay for cell viability of the p53RE-bla HCT-116 cell line (AID 743292). Further: nearly all actives have a fitted effect of over 55% in size. Further: potency means the concentration at half of the fitted maximal effect. To be noted: p53RE-bla HCT-116 viability, ATP luminescence, 16 h; series mostly up to 95 µM. Put shortly:
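ATP-based luminescent viability (CellTiter-Glo, 30 min RT) after 16 h compound treatment at 37 C of p53RE-bla HCT-116 cells, seeded at 4,000 cells/well and rested 5 h before dosing.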

SMILES strings stand for the structures. Several values for one entry are separate records, joined by “and”; a condition that tells them apart may be missing. Identical values can stand only once. Results filed as inconclusive are left out. Where a structure was tested more than once in an assay, its records may differ in their call. Activity calls are given as the source filed them. Unless noted, the call rests on the fitted dose curve; in most records, active means well fitted curve in the direction sought with a large enough effect; inconclusive means small, poorly fitted or top-dose-only effect, or another doubt; inactive means no such curve, though single readings can be large; an effect the other way counts as inactive or inconclusive. Where only a bound is given, the exact number is not on record here.

Take `O=Cc1ccc(Cl)c(Cl)c1`: the Potency in assay [1] is > 92 µM (inactive). Further, the Potency result in assay [2], in [3], in [4], in [8], in [9] and in assay [10] was “inactive” each time. Besides, the Potency result in assay [11], in assay [12], in assay [13], in assay [14], in assay [15] and in [16] was “inactive” in each case. Moreover, the Potency result in assay [17], in assay [18] and in [20] was “inactive” in each case. For the same molecule, the result in assay [5] was inactive. The caspase-3 activation in assay [6] was 1.15% (inactive); in assay [7], 1.45% (inactive). Also, in [19], the max response was -7.75% (inactive).

Consider `CC(=O)Nc1ccc(C(=O)CCl)cc1`, for which the Potency was 40.3 µM (active) in assay [1]; 50.1 µM (active) in assay [2]; 10 µM (active) in assay [3]; 3.16 µM (active) in [4]; 20 µM (active) in assay [9]; 25.1 µM (active) in assay [10]. In addition, the Potency is 12.6 µM (active) in assay [11]; 31.6 µM (active) in assay [12]; 39.8 µM (active) in assay [13]; 5.01 µM (active) in assay [14]; 7.94 µM (active) in assay [15]; 6.31 µM (active) in [16]. The Potency in assay [17] is 25.1 µM (active); in assay [18], 25.1 µM (active); in assay [19], 22.4 µM (active) and 25.1 µM (active). Also, the molecule was classed as inactive in [5]. Besides, the caspase-3 activation in assay [6] is -5.98% (inactive). The Potency result in assay [8] and in assay [20] was “inactive” each time.

As for `C=C(C)c1ccccc1`, the Potency in assay [1] is > 92 µM (inactive). For the same molecule, the Potency result in [2], in [3], in assay [4], in [8], in [9] and in assay [10] was “inactive” each time. Besides, the Potency result in assay [11], in assay [12], in [13], in [14], in assay [15] and in assay [16] was “inactive” each time. Also, the Potency entry in assay [17], in assay [18] and in [20] was “inactive” throughout. The molecule was classed as inactive in assay [5]. Besides, the values for the caspase-3 activation in assay [6] and in [7] were 0.438% (inactive) and 0.697% (inactive), respectively. For the same molecule, the max response in [19] was 1.22% (inactive).

With `ClC1=C(Cl)C(Cl)(Cl)C(Cl)=C1Cl`, the Potency in [1] is 22.6 µM (active); in [19], 11.2 µM (active); in [20], 25.1 µM (active) and inactive. Besides, the Potency entry in assay [2], in assay [3], in assay [4], in [8], in assay [9] and in assay [10] was “inactive” throughout. The Potency entry in assay [11], in [12], in assay [13], in [17] and in assay [18] was “inactive” each time. In assay [5], the result was inactive. For the same molecule, in [7], the caspase-3 activation is 131% (active). Further, in assay [19], the max response was -13.8% (inactive).

Consider `Nc1ccc2cc3ccccc3cc2c1`, for which the Potency in [1] is > 92 µM (inactive). Also, the Potency result in [2], in [3], in [4], in [8], in [9] and in assay [10] was “inactive” each time. Further, the Potency result in assay [12], in assay [13], in assay [14], in assay [15], in [16] and in assay [17] was “inactive” in each case. In assay [20], the Potency entry is “inactive”. Further, the molecule was classed as inactive in [5]. The caspase-3 activation in assay [6] is -1.26% (inactive); in assay [7], -0.457% (inactive). Further, in [19], the max response is -16.2% (inactive).

Consider `Cc1ccc(S(=O)(=O)Oc2ccc(N=Nc3ccc(-c4ccc(N=Nc5c(O)ccc6cc(S(=O)(=O)O)cc(S(=O)(=O)O)c56)c(C)c4)cc3C)cc2)cc1`, for which the Potency in [2] was 25.1 µM (active). The molecule was classed as inactive in assay [5]. The caspase-3 activation in assay [6] was -0.915% (inactive); in assay [7], -1.72% (inactive). In addition, the Potency result in assay [8], in [11] and in [18] was “inactive” throughout.

Turning to `Cc1cc(Nc2ccc(O)cc2)ccc1N`, the Potency was 39.8 µM (active) in [3]; 6.31 µM (active) in assay [4]; 50.1 µM (active) in assay [14]; 50.1 µM (active) in assay [15]; 31.6 µM (active) in assay [16]. The result in assay [5] was inactive. Also, the caspase-3 activation was 12.7% (inactive) in [6] and -8.9% (inactive) in [7]. For the same molecule, the Potency result in [9], in assay [10], in assay [11], in assay [12], in [13] and in assay [17] was “inactive” in each case. Further, the Potency entry in [18] and in assay [20] was “inactive” throughout. Besides, in assay [19], the max response was -27% (inactive).

(Values after PubChem BioAssay (NCATS).)
